A selection: hits, their analogues and other compounds. The true share with any hit is near 6.8%.
NS3h inh CB = blocks HCV NS3 helicase binding to DNA | NS3h Cy5-dT15 DNA binding, fluorescence polarization | inhibition, % at 100 µM | 16,000 compounds, 1.6% hits | AID 687043;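 active = inhibition above the average over every tested compound plus 3 SD, cut at about 40% in these data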
Cy5 interf NS3h = enhances or quenches Cy5 fluorescence in NS3h assay. Cy5-dT15 DNA with NS3h, fluorescence interference; actives lie on both sides; signal over control mean, under 1 quenches. fluorescence interference ratio at 100 µM. 16,000 compounds, 6% hits. AID 720488;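 active = compound fluorescence over control fluorescence at most 0.8, a quencher, or at least a set upper limit, an enhancer; inactive = ratio between 0.8 and the set upper limit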
NS3h confirm = confirmation of hepatitis C virus NS3 helicase inhibitors. shares compounds with NS3h inh CB. NS3h binding to Cy5-dT15 DNA, fluorescence polarization. 240 compounds, 20% hits. inhibition, % at 100 µM;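 active = percent inhibition of 50% or more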
SSB FP counter = E. coli SSB-DNA binding inhibition, NS3h counter-screen | E. coli SSB binding Cy5-dT15, fluorescence polarization | 240 compounds, 40% hits | inhibition, % at 100 µM | shares compounds with NS3h inh CB | AID 720486;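 active = inhibition of at least 50%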;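 also: displacers lower Cy5 polarization so higher inhibition means more SSB displaced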
Target sequence (P0AGE0 whole entry, looked up): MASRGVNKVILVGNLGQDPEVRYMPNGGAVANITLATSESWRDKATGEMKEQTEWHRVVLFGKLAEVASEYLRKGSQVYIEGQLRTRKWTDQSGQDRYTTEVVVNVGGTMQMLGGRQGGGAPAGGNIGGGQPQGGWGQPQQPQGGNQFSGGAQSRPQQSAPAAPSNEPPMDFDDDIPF
Cy5 SSB fluor CB = enhances or quenches Cy5-DNA fluorescence with E. coli SSB; shares compounds with NS3h inh CB; AID 720487; Cy5-dT15/E. coli SSB fluorescence interference; actives lie on both sides; 240 compounds, 8% hits; fluorescence interference ratio at 100 µM;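 active = fluorescence interference ratio at or above 1.2, signal boosting, or at or below 0.8, signal quenching; inactive = ratio between 0.8 and 1.2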;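 also: ratio of compound well signal to mean negative control signal so 1 means no effect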
Cy5 interf conf = Cy5 fluorescence interference, confirmation counter-screen; 240 compounds, 44% hits; Cy5-dT15 DNA/NS3h fluorescence interference counterscreen; fluorescence interference ratio at 100 µM, hits read low; shares compounds with NS3h inh CB;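 active = fluorescence interference ratio at or below 0.8 quencher or at or above a set limitenhancer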;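 also: ratio of compound fluorescence to mean of negative controls so 1 means no interference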
Starred values were filed as active, the others as inactive; . = not tested or not shown.

SMILES | NS3h inh CB | Cy5 interf NS3h | NS3h confirm | SSB FP counter | Cy5 SSB fluor CB | Cy5 interf conf
O=c1[nH]c(=O)n(Cc2ccc(F)cc2)c(O)c1C=C1C=Nc2ccccc21 | -44 | 0.8* | . | . | . | .
COc1ccc(N2C(=O)CS(=O)(=O)C2c2ccc(Cl)cc2)cc1 (centres undefined) | 5 | 0.96 | . | . | . | .
O=C(N/N=C/c1ccccc1O)c1cncc(Br)c1 | 11 | 0.98 | . | . | . | .
O=c1/c(=C/c2cc(Cl)c(OCCOc3ccccc3)c(Cl)c2)sc2nc3ccccc3n12 | -1 | 1 | . | . | . | .
CC(C)(CN1CCOCC1)NS(=O)(=O)c1ccc(Cl)cc1 | -21 | 1.1 | . | . | . | .
O=C1NC(=O)N(c2ccc(Cl)cc2)C(=O)/C1=C/c1ccc(I)o1 | 56* | 1.3* | 26 | 78* | 1.1 | 0.82
O=C1N/C(=N/N=C\c2ccccc2)S/C1=C\c1ccccc1 | -14 | 1.1 | . | . | . | .
O=C(Nc1cc(NC(=O)c2ccccc2)cc(C(=O)Nc2nccs2)c1)c1ccccc1 | -1 | 1 | . | . | . | .
COc1ccc(NC(=O)CN(c2cc(OC)ccc2OC)S(C)(=O)=O)cc1 | -9 | 1 | . | . | . | .
O=C(Nc1ccc(F)cc1)c1ccc(-c2ccccc2)cc1 | 16 | 1.1 | . | . | . | .
O=C(O)c1cccc(NC2=C(Cl)C(=O)N(c3ccc(Cl)cc3)C2=O)c1 | 17 | 1 | . | . | . | .
COC(=O)c1c(C)oc2ccc(OCc3ccc([N+](=O)[O-])cc3)cc12 | -4 | 1 | . | . | . | .
CCCC(C(=O)O)N1C(=O)/C(=C\c2ccc(-c3ccc([N+](=O)[O-])cc3)o2)SC1=S (centres undefined) | 84* | 0.86 | 8 | 54* | 0.82 | 0.71*
CCOC(=O)C1=C(N)OC2=C(C(=O)CC(C)(C)C2)C1c1ccc(Cl)cc1Cl (centres undefined) | 0 | 1.1 | . | . | . | .
N#Cc1ccccc1NC(=O)c1ccc(Br)cc1 | 6 | 0.92 | . | . | . | .
O=C(O)CCCN1C(=O)C(=O)C(=C(O)c2ccc(Cl)cc2)C1c1ccccc1 (centres undefined) | 31 | 1.1 | . | . | . | .
COc1ccc(OC)c(CN2CCN(Cc3ccc4ccccc4c3)CC2)c1 | 1 | 0.97 | . | . | . | .
COc1ccc(C(=O)N2CCN(S(C)(=O)=O)CC2)cc1 | -2 | 1.1 | . | . | . | .
CC(O)=C(C(=S)NC(=O)c1ccccc1)C(N)=NC(=O)c1ccccc1 | -3 | 1 | . | . | . | .
COc1cccc(CCNC2CC(=O)N(c3ccc(C)cc3)C2=O)c1 (centres undefined) | -1 | 1.1 | . | . | . | .
COc1ccc(OC)c(N2C(=O)NC(=O)C(=Cc3cccs3)C2=O)c1 | 95* | 1 | 38 | 7 | 0.98 | 0.81
O=C1C=CC(=O)N1c1cccc([N+](=O)[O-])c1 | 63* | 0.9 | 66* | 9 | 0.99 | 0.92
CCOC(=O)c1c(NC(=O)/C=C/c2ccc(C)o2)sc(C)c1C | 61* | 0.99 | 2 | 3 | 0.97 | 0.74*
Nc1cccc(C(=O)Nc2ccccc2)c1 | 1 | 0.99 | . | . | . | .
Cc1ccc(C(=O)O/N=C(/N)c2ccccn2)cc1[N+](=O)[O-] | 7 | 1 | . | . | . | .
SMILES | NS3h inh CB | Cy5 interf NS3h | NS3h confirm | SSB FP counter | Cy5 SSB fluor CB | Cy5 interf conf
CCN1C(=O)/C(=C\c2cc(Br)ccc2OCc2ccccc2)SC1=S | 0 | 1.1 | . | . | . | .
CC1=C(C#N)c2nc(N)c(C#N)c(C)c2/C1=C/c1ccc(-c2cccc(C(=O)O)c2)o1 | 121* | 1.1 | 71* | 152* | 0.86 | 0.99
C=CCc1c(C)nc2cc(-c3ccc(C)cc3)[nH]n2c1=O | 62* | 1.2* | . | . | . | .
Cc1ccc(CSCCNC(=O)CN(c2cccc([N+](=O)[O-])c2)S(=O)(=O)c2ccccc2)cc1 | 20 | 1.1 | . | . | . | .
O=C1NC(=O)C(=Cc2cc(Br)ccc2OCc2cccc3ccccc23)C(=O)N1 | 48* | 0.86 | 26 | 72* | 0.87 | 0.91
O=C1ON=C(c2ccccc2)/C1=C\c1ccc(OCc2ccccc2)cc1 | 40 | 1 | 3 | 9 | 0.96 | 0.75*
Cc1ccc(N2C(=O)C(Cl)=C(N3CCOCC3)C2=O)c(C)c1 | 37 | 1.2 | -4 | -3 | 0.99 | 0.76*
COc1ccc(CNC(=O)CSc2nc3ccccc3s2)cc1 | 7 | 0.98 | . | . | . | .
CCC(c1ccccc1)c1nnc(NC(=O)Nc2cccc(Cl)c2)s1 (centres undefined) | 47* | 1.2* | 4 | 9 | 1 | 0.74*
CCN1C(=O)/C(=C\c2cccc(OCCOc3cccc(OC)c3)c2)SC1=S | 7 | 1 | . | . | . | .
CCC(CO)Nc1cc(N2CCOCC2)ccc1[N+](=O)[O-] (centres undefined) | 14 | 0.73* | . | . | . | .
Cc1cc(/C=N\n2cnnc2)c(C)n1-c1ccc(F)cc1 | 0 | 1.2 | . | . | . | .
Cn1c(/C=C/c2ccco2)nc2ccccc21 | 4 | 0.97 | . | . | . | .
CC1CN(c2ccc([N+](=O)[O-])cc2)CCN1S(=O)(=O)c1ccccc1 (centres undefined) | 18 | 0.98 | . | . | . | .
C=CCOC(=O)C1=C(C)NC(C)=C(C(=O)OCC=C)C1c1ccc(O)c(OCC)c1 | 13 | 0.88 | . | . | . | .
COc1ccccc1NC(=O)c1ccc(Cl)cc1Cl | 14 | 0.99 | . | . | . | .
O=C(NC(=S)N1CCOCC1)c1ccccc1 | 110* | 0.4* | 0 | -7 | 0.98 | 0.97
CC(C)NC(=O)CN(c1ccc(F)cc1)S(=O)(=O)c1ccccc1 | 7 | 1.1 | . | . | . | .
Cc1ccc(C=C2C(=O)NC(=S)N(c3ccccc3Cl)C2=O)o1 | 60* | 0.96 | 31 | 78* | 1 | 0.79*
CCCS(=O)(=O)c1c(S(=O)(=O)CCC)c2ccccn2c1C(=O)c1ccc([N+](=O)[O-])cc1 | 13 | 1.1 | . | . | . | .
COc1ccc(C2C(=C(O)c3ccccc3)C(=O)C(=O)N2c2cccc(Br)c2)c(OC)c1 (centres undefined) | 2 | 0.94 | . | . | . | .
COc1ccc(C(=O)/C=C/c2ccc(-c3ccc(Cl)cc3Cl)o2)cc1 | 3 | 0.98 | . | . | . | .
COCCNC(=O)C(=O)Nc1cccc2ccccc12 | 1 | 1.1 | . | . | . | .
O=C1C=CC(=O)N1c1ccc(Br)cc1[N+](=O)[O-] | 79* | 0.95 | 70* | 8 | 0.94 | 0.92

Compound activity: PubChem, Milwaukee Institute for Drug Discovery
